# Rows were chosen to be rich in hits. Some 7.5% of all compounds tested hit in one or more screens of this group.
# FLuc counter: firefly luciferase modulation, counter-screen for miR-21 project; purified FLuc, Km substrates, luminescence inhibition; Potency, µM (top dose mostly 57.5 µM), for inactives: at the top dose activity change, negative = inhibition, most hits filed as inhibitors; actives 6.9% (n = 360,000); AID 588342;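 note: plate controls were vehicle for no effect and reference inhibitor for full effect; nearly all actives have a fitted effect of over 55% in size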
# Target sequence (P08659 whole entry, looked up): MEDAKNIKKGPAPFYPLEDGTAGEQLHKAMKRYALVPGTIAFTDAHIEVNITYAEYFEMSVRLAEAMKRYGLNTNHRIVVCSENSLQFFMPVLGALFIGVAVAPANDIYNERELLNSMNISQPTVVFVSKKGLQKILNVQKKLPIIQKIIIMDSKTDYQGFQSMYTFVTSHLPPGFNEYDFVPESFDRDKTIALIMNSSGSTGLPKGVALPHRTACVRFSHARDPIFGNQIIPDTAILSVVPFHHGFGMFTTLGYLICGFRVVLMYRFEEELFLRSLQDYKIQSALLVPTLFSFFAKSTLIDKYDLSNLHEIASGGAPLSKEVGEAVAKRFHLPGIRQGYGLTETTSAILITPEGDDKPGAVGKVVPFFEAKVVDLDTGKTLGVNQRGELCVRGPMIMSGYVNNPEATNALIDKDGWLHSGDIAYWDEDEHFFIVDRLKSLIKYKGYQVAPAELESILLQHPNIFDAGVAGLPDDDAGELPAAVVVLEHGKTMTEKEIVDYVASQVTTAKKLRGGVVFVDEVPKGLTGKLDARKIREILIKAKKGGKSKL
#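 Biochemical qHTS of compounds, final roughly 60 µM downward over six points, against 10 nM purified firefly luciferase using Km concentrations of substrates (10 uM D-luciferin, 10 uM ATP) in Tris acetate pH 7.5 buffer; luminescence output.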
# Luc counter: Kinase-Glo luciferase inhibition (counter-screen) | Kinase-Glo luciferase, ATP luminescence, 8 min | AID 1379 | Q27757 | actives 0.28% (n = 200,000) | Potency, µM (doses to about 38.3 µM), for the others: at the top dose activity change, negative = inhibition, hits mostly inhibitors; note: % is set by controls: 0 for no effect and ±100 for the full control effect; nearly all actives have a fitted effect of over 60% in size
#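 Light output from Kinase-Glo luciferase with luciferin and 10 uM ATP in 50 mM imidazole pH 7.2, KCl, MgCl2, Tween 20, BSA; compound pin-delivered, 8-min ambient incubation, then luminescence read.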
# SMN2 splice up: SMN2 splice variant enhancement. HEK293 SMN2-luciferase splicing reporter, luminescence, 30-36 h. Potency, µM (top dose mostly 46.1 µM), without a hit: at the top dose activity change, positive = activation, actives largely listed as activators. actives 2.8% (n = 210,000); note: % of control where 0% means no effect; nearly all actives have a fitted effect of over 55% in size
#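 HEK293 cells carry an SMN2 minigene-luciferase reporter in which exon 7 inclusion puts luciferase in frame. Cells were seeded at 2000 cells/well, attached for 10-12 hours, then exposed to compounds for 30-36 hours at 37C before ONE-Glo luminescence.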
# Rab9 prom act: Rab9 promoter activation; Huh7 Rab9 promoter-luciferase reporter, luminescence, 24 h; Potency, µM (doses to about 9.22 µM), without a hit: at the highest dose activation, negative = inhibition, actives largely listed as activators; actives 2.8% (n = 320,000); note: % of control where 0% means no effect; nearly all actives have a fitted effect of over 60% in size
#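 Luminescence from Amplite-detected luciferase (10 minutes, ambient) reports Rab9 promoter activation. Before that, stable Rab9-luciferase Huh7 cells (1500/well, reduced-serum OP-MEM I plus 10% FBS) were exposed to compound for 24 hours at 37C.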
# ELG1 genotox: induces genotoxicity in HEK293T cells with luciferase-tagged ELG1 | Potency, µM (titrated, usually from 46 µM), inactives show at the top dose activity change, positive = activation, most hits filed as activators | actives 1.3% (n = 330,000) | HEK293T ELG1-luciferase reporter, luminescence, 16 h; note: % of control where 0% means no effect; nearly all actives have a fitted effect of over 60% in size
#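 Screening used a luciferase reporter fused to human ELG1 in HEK293T cells. Luminescence was read on a CCD plate imager after 16 hr exposure and 30 min ONE-Glo incubation.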
# NPC1 promoter act: activators of NPC1 promoter | actives 2.4% (n = 320,000) | AID 485313 | Huh7 NPC1 promoter luciferase reporter, 24 h | Potency, µM (highest dose often 9.22 µM), for the others: top-dose activation, most hits filed as activators; note: % of control where 0% means no effect; nearly all actives have a fitted effect of over 60% in size
#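 Luminescence from an NPC1 promoter-driven luciferase reporter in stably transfected Huh7 cells was measured after 24 h compound treatment at 37 °C, followed by 10 min ambient incubation with luciferase detection reagent.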
# Numbers without * were called inactive; u = inconclusive; x = no result given; [ ] = dose if it differs, or a comment. Calls come from the whole dose curve; as a rule, active = well fitted curve in the direction sought with a large enough effect; inconclusive = small, poorly fitted or top-dose-only effect, or another doubt; inactive = no such curve, though single readings can be large; an effect the other way counts as inactive or inconclusive. Potency is the fitted concentration of half-maximal effect.
SMILES,FLuc counter,Luc counter,SMN2 splice up,Rab9 prom act,ELG1 genotox,NPC1 promoter act
COc1ccc(/C=C/C(=O)C2C(=O)C=C(C)OC2=O)cc1O (stereo not drawn),6µM*,u,12%,18%,u,u
O=C(O)c1ccccc1N/N=C\c1ccnc2ccccc12,0.17µM*,-2%,5µM*,u,0.58µM*,0.35µM*
NNC(=O)c1cc(C23CC4CC(CC(C4)C2)C3)[nH]n1,u,x,x,13%,3%,8%
COC(=O)C1CCN(c2csc3ccc(C)cc3c2=O)CC1,6µM*,x,x,x,x,x
O=C(Cn1c(=O)n(CCc2ccccc2)c(=O)c2c3c(sc21)CCCC3)Nc1ccc(F)c(F)c1,-1%,x,7%,x,x,x
O=C(NCCc1ccccc1)c1ccc(Cl)nc1,12µM*,-1%,11µM*,2µM*,u,4µM*
c1ccc(OCc2cc(-c3ccccc3)no2)cc1,12µM*,-1%,u,2.8µM*,17%,u
COc1ccc(OC)c(S(=O)(=O)NC(N)=NCCc2ccccc2)c1,3%,-1%,-19%,-6%,-4%,1%
COc1ccc(OCC(=O)Nc2ccccc2O)cc1,21µM*,-18%,-7%,u,9.2µM*,25%
Cc1ccc(-c2cc(N)n(-c3ccc(F)cc3)n2)cc1,9.5µM*,-5%,13µM*,3.5µM*,23µM*,u
O=C(NC(=S)NC12CC3CC(CC(C3)C1)C2)c1ccc(F)cc1,x,x,x,x,12%,x
CCN1CCN(c2ncnc3c2cnn3-c2ccc(C)cc2)CC1,11µM*,x,x,x,x,x
COc1ccc(/C=N/Nc2nccnc2Cl)c(OC)c1,11µM*,13µM*,27%,u,u,16%
O=c1c(-c2ccc(Br)cc2)coc2c(CN3CCOCC3)c(O)ccc12,-21%,-2%,-9%,-6%,8%,0%
O=C(COC(=O)c1ccc(-c2cnc3ccccc3n2)cc1)c1ccccc1,-9%,-1%,8%,u,2%,24%
O=C1O/C(=C/Br)CCC1c1cccc2ccccc12 (stereo not drawn),x,-2%,-43%,-43%[46.1 µM],x,-35%[46.1 µM]
Cc1cc(C)cc(C(=O)Nc2ccc(N3CCCC3)cc2)c1,1.9µM*,-29%,8.9µM*,1µM*,u,2.2µM*
CC(O)(CS(=O)(=O)Cc1ccccc1)c1ccccc1 (stereo not drawn),1%,x,x,-6%,-4%,-3%
CC(C)(C)C(=O)Nc1ccc(C(=O)COC(=O)C2CC2)cc1,7.6µM*,x,x,3.5µM*,11%,u
CC(C)CCN1CCN(Cc2cccc(C(F)(F)F)c2)CC1CCO (stereo not drawn),3%,-5%,x,-1%,-6%,-2%
CCCc1cc(=O)[nH]c(SCC(=O)Nc2sc3c(c2C#N)CCC(C)C3)n1 (stereo not drawn),27µM*,-1%,-17%,-2%,3%,-3%
O=C(Nc1ccccc1)N1CCC(c2ccccc2)C1 (stereo not drawn),12µM*,-8%,18µM*,1.8µM*,u,1.6µM*
CCc1nnc(SCc2ccc(OC)cc2)c2cc3sc(C)cc3n12,0%,x,x,x,x,x
O=C(CSc1nnc2scc(-c3ccccc3)n12)Nc1ccc2c(c1)OCCO2,2%,-2%,u,-2%,0%,1%
CCOC(=O)C1CCCN(C(=O)c2cccc(NC(=O)C(CC)CC)c2)C1 (stereo not drawn),0%,3%,4%,-10%,-3%,-6%
SMILES,FLuc counter,Luc counter,SMN2 splice up,Rab9 prom act,ELG1 genotox,NPC1 promoter act
O=C1C=C(NCCOC23CC4CC(CC(C4)C2)C3)C2(CCCCC2)O1,3%,-1%,-11%,15%,-5%,-15%
O=C(Nc1cccc(Cl)c1Cl)c1ccc(-c2ccccc2)cc1,u,-7%,u,u,u,2.5µM*
Clc1ccc(-c2nc(C3CCCCC3)no2)cc1,4.8µM*,-2%,u,3.2µM*,12%,3.2µM*
C/C(=N\OC(=O)c1ccc(C)cc1)c1sc(C)nc1C,2.7µM*,-10%,-10%,-2%,0%,-4%
COc1ccc(C(=O)Nc2cc(C(C)C)c(O)c(S(=O)(=O)c3ccc(OC)cc3)c2C)cc1,u,x,16µM*,x,x,x
Cc1ccc(S(=O)(=O)N(CC(=O)O)c2cccc(Cl)c2)cc1,x,1%,x,x,x,x
COC(=O)c1ccc(Cl)cc1NC(=O)N1CC=C(c2c[nH]c3ccccc23)CC1,-13%,x,x,x,x,x
Cc1cccc(C)c1NC(=O)c1cn(-c2ccccc2)nc1-c1ccccc1,u,-3%,-12%,-3%,0%,-9%
COc1ccc(/C(C)=N/Nc2nncc3ccccc23)cc1,1.3µM*,x,x,0.71µM*,u,1.6µM*
C=C(C)C(N)=O,x,x,1%,x,x,x
CC(=O)Nc1sc(/C(C#N)=C/c2ccc(Cl)c(Cl)c2)nc1-c1ccc(C)cc1,0%,-3%,-32%,-2%,-4%,0%
N/C(=N\OC(=O)c1cc(Br)ccc1Cl)c1cccnc1,21µM*,-2%,19%,u,12%,u
Cc1ccc(S(=O)(=O)N2CCCC2C(=O)NCc2ccccc2F)cc1 (stereo not drawn),-12%,x,x,-4%,-5%,-7%
CCOC(=O)C1=C(CS(=O)(=O)c2ccccc2)NC(=O)NC1c1cc(OC)c(O)c(OC)c1 (stereo not drawn),1%,x,x,-2%,2%,3%
COc1ccc(C(=O)COC(=O)c2cccc(-n3cnnn3)c2)c(OC)c1,11µM*,x,x,3.5µM*,u,4µM*
O=C(CSCc1ccc(Cl)cc1)c1ccco1,15µM*,-6%,-4%,8%,11%,12%
Cc1ccc2nc(-c3ccc(NC(=O)COC(=O)c4ccc(Br)o4)cc3)sc2c1,3.4µM*,0%,0.5µM*,0.4µM*,1.2µM*,0.79µM*
CSc1ncccc1C(=O)OCc1ccc(COC(=O)c2cccnc2SC)cc1,5%,-1%,-10%,1%,6%,-2%

# From PubChem
